CYP2C19 act – human CYP2C19 activators, primary screen, biochemical, luminescence. AID 1025, 2008. Cytochrome P450 2C19 (Homo sapiens), P33261. 96,000 tested, under 10 active. activation factor at 5 µM. recombinant CYP2C19, luciferin-H EGE luminescence; hits give high values; 0 = fully inhibited enzyme, 1 = untreated enzyme;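 active = activation factor of at least 2 at 5 µM in the primary screen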;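 note: 0 = wells with 2.5 mM tranylcypromine and 1 = vehicle-only wells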
CYP2C19 inh – blockers of cytochrome P450 2C19 activity – biochemical, luminescence, ADME assay, primary screen | P33261 | CYP2C19 Supersomes, luciferin-H EGE luminescence, 30 min | inhibition, % at 5 µM | 21% of 96,000 active;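 active = CYP2C19 inhibition above a set limit at 5 µM in the primary screen, cut at about 50% in these data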;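 note: plate controls were negative control wells for no effect and 2.5 mM tranylcypromine positive control for full effect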
CYP2C9 inhib – blockers of cytochrome P450 2C9 activity – biochemical, luminescence, ADME assay, primary screen | P11712 | CYP2C9 Supersomes, luciferin-H conversion | inhibition, % at 5 µM | 20% of 96,000 active | AID 777, 2007;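 active = blocking of liver enzyme CYP2C9 beyond about 50% at 5 µM, limit read from the data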
Target sequence (P11712 whole entry, looked up): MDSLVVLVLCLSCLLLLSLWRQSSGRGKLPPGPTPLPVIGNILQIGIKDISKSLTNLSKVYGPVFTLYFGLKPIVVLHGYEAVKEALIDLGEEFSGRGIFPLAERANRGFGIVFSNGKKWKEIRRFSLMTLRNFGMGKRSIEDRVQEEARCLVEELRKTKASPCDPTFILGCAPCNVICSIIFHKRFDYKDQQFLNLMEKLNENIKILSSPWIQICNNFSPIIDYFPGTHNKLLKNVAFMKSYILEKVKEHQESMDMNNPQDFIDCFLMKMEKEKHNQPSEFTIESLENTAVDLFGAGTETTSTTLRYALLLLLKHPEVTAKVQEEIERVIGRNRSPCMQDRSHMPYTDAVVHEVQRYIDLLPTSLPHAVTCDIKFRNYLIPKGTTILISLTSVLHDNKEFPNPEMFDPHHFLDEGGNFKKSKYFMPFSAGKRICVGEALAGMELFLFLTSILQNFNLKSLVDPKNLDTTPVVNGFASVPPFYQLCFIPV
Measles CPE – compounds protecting cells from measles virus cytopathic effect, primary screen, measles RdRp inhibitor project, single point, MLSMR library, absorbance. Measles virus-infected cells, CPE protection. protection (pct of control), % at 4 µM. 1.5% of 140,000 active. AID 841, 2007; in the data active = protection mostly above about 24%, no sharp cut-off; inactive = mostly below about 26%
CYP2C9 activ – human CYP2C9 activators, primary screen, biochemical, luminescence; recombinant CYP2C9, luciferin-H conversion; hits give high values; factor 1 = untreated enzyme, 0 = blocked; AID 1024, 2008; Cytochrome P450 2C9 (Homo sapiens), P11712; 1.4% of 96,000 active; activation factor at 5 µM;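 active = activation factor of 2 or more for CYP2C9 at a 5 µM dose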;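 note: 0 = sulfaphenazole-blocked wells and 1 = vehicle-only wells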
Starred values were filed as active, the others as inactive; . = not tested or not shown; ! = not active in a repeat. Sampled rows, rich in hits. Any-hit rate of the full collection: about 22%.

SMILES	CYP2C19 act	CYP2C19 inh	CYP2C9 inhib	Measles CPE	CYP2C9 activ
CCSc1nc(N)c2c3c(sc2n1)CCC3	0	96*	31	7	0.7
COc1cc(NS(=O)(=O)c2ccc3c(c2)oc(=O)n3C)cc(OC)c1OC	0.5	46	71*	12	0.3
Cc1cccc(OCc2nnc(SCC(=O)OC3CCCCC3)o2)c1	0.9	7	18	25	0.8
Cc1cccc(NC(=O)c2ccc(OC3CSC3)cc2)c1	.	.	.	17	.
CCCC(=O)OCC(=O)Nc1cc(C(C)(C)C)nn1-c1ccccc1	0.9	10	6	19	0.9
COc1c(C)cccc1C(=O)Nc1ccc(N2CCOCC2)c(Cl)c1	0.9	11	-71	15	1.7
Cc1cc2cc(CNC(=O)c3ccc(S(=O)(=O)N4CCCC4)cc3)ccc2n1C	1	4	82*	24	0.2
C=CCn1c2ccccc2c2nnc(SCC(=O)NC(C(=O)OC)C(C)C)nc21 (stereo not drawn)	0	100*	90*	8	0.1
Cc1cc(=O)n2[nH]c(-c3ccc(Cl)cc3)cc2n1	0.2	75*	23	5	0.8
Nc1nc(CSc2ccccn2)nc(Nc2ccccc2)n1	0.4	55*	52*	1	0.5
COc1ccc2[nH]c(C(=O)O)c(NS(=O)(=O)c3ccc(Cl)s3)c2c1	0.2	79*	99*	10	0
CCOC(=O)CNc1c(-c2ccccc2)nc2ccc(Cl)cn12	0.4	58*	50	19	0.5
Cc1ccc(S(=O)(=O)c2c(N)n(Cc3ccco3)c3nc4ccccc4nc23)cc1C	0.5	54*	65*	31	0.4
CCOC(=S)N/C(=N\S(=O)(=O)c1ccccc1)c1ccccc1	.	.	.	7	.
c1ccc2c(Cn3nnc4ccccc43)cccc2c1	0.7	26	-147	13	2.5*
O=c1nc(-c2ccccc2)c2cc(Cl)ccc2[nH]1	1.1	-8	10	4	0.9
Cc1ccc(Oc2ccc(-c3nc(N)nc(N)n3)cc2)cc1	0.9	6	7	22	0.9
COc1ccc(C(=O)N/N=C(\C)CC(=O)N2CCN(C=O)CC2)cc1	.	.	.	13	.
Cc1nc(C)c(C(=O)N/N=C/c2cn(C)c3ccccc23)s1	0.5	53*	-24	4	1.2
O=C(O)c1ccc2c(c1)C(=O)N(CCC1=CCCCC1)C2=O	1	1	16	3	0.8
Cc1ccc(OCc2nnc(SCC(=O)Nc3cc(C)on3)n2C)cc1	1.1	-12	2	35	1
CCCCN(C)C(=O)CSc1nc(NCc2ccc(OC)cc2)c2ccccc2n1	0.5	54*	44	26	0.6
CC1CCC/C(=N\NC(=O)COc2ccccc2Cl)C1 (stereo not drawn)	.	.	.	11	.
Cc1ccc(S(=O)(=O)N=S(CC2CC2(Cl)Cl)CC2CC2(Cl)Cl)cc1 (stereo not drawn)	0.4	62*	44	0	0.6
CCOC(=O)CSC1=C(C#N)C(=O)NC2(CCCCC2)S1	0.8	24	61*	11	0.4
SMILES	CYP2C19 act	CYP2C19 inh	CYP2C9 inhib	Measles CPE	CYP2C9 activ
O=C1c2ccccc2C(=O)N1Cc1nc(-c2ccccc2)no1	0.5	49	14	.	0.9
CCNC(=S)NNC(=S)NCc1ccccc1	.	.	.	4	.
CCOc1ccc(-c2nn3c(-c4ccccc4)nnc3s2)cc1	0.7	29	24	3	0.8
Nn1c(COc2ccccc2)nnc1SCC(=O)O	1	-1	-2	13	1
CCn1c(SCc2nc3ccccc3nc2C)nnc1-c1cccs1	0.1	93*	-8	.	1.1
NC(=O)C1CCN(c2oc(-c3ccccc3F)nc2S(=O)(=O)c2ccc(Cl)cc2)CC1	0.5	52*	29	12	0.7
CCc1ccc(-c2c(C)sc(NC(C)=O)c2C(N)=O)cc1	0.6	39	41	3	0.6
CCOC(=O)c1c(C)nc2c(c1-c1ccccc1)C(=O)CC(C)(C)C2	0.8	15	-21	14	1.2
Cc1ccc(OCc2cc(C(=O)Nc3ccccc3)oc2C)cc1	0.8	15	21	8	0.8
COc1ccccc1-n1nnnc1SCC(=O)Nc1cc(C)on1	0.3	65*	-14	28	1.1
CCOC(=O)N1CCN(c2c(NC3CCN(Cc4ccccc4)CC3)c(=O)c2=O)CC1	1	-2	-2	26	1
CC(C)CC(=O)O/N=C1\C(=O)N(Cc2ccc(Cl)cc2)c2ccc([N+](=O)[O-])cc21	0.4	65*	58*	8	0.4
COc1ccccc1OCCn1c(C(C)O)nc2ccccc21 (stereo not drawn)	0.1	85*	7	76*	0.9
CC1(C)Oc2ccc(C(=O)N3CCc4ccccc43)cc2N(CC(=O)N2CCCC2)C1=O	0.8	23	34	4	0.7
Cc1c(C(=O)Oc2cccc3ccccc23)cnn1-c1ccccc1	0.3	67*	40	24	0.6
COc1ccc(-n2nnnc2-c2cnc(N3CCCC3)nc2C(F)(F)F)cc1	0.1	88*	64*	6	0.4
Cc1cc(NC(=O)C2COc3ccccc3O2)no1 (stereo not drawn)	0.4	61*	38	3	0.6
COc1ccc(OCCC(=O)N2CCCCC2)cc1	0.1	85*	14	10	0.9
COc1ccc2c(c1)CC/C(=C\c1ccc(OC)c(Cn3nc(C)cc3C)c1)C2=O	0.1	87*	49	12	0.5
COc1cccc(/C=N/NC(=O)CSc2nnc(C)n2-c2ccccc2)c1O	1	-5	-5	26	1.1
COc1ccc(C(=O)c2cnc3cc4c(cc3c2C)OCO4)cc1	0.1	95*	65*	17	0.4
Cc1ccc(S(=O)(=O)N2CCCC(C(=O)Nc3cccnc3)C2)cc1 (stereo not drawn)	0.9	9	10	11	0.9
COc1ccccc1N1C(=O)c2ccccc2NC1c1ccncc1 (stereo not drawn)	0.6	39	56*	22	0.4
CC1CC(OCC(O)CN2CCOCC2)CC(C)(C)C1 (stereo not drawn)	.	.	.	6	.
CC(OC(=O)C(NC(=O)c1ccco1)C(C)C)C(=O)Nc1ncc(Cl)cc1Cl (stereo not drawn)	0.7	32	6	29	0.9
SMILES	CYP2C19 act	CYP2C19 inh	CYP2C9 inhib	Measles CPE	CYP2C9 activ
Cc1cc(NS(=O)(=O)c2ccccc2)cc(Cl)c1O	0	100*	-74	.	1.7
O=C(CSc1nnc(-c2ccncc2)n1-c1ccc(Cl)cc1)N1CCOCC1	0	98*	77*	5	0.2
CC(C)c1ccc2c(c1)C1(NN=C(c3ccccc3)S1)C(=O)N2 (stereo not drawn)	.	.	.	6	.
COC(=O)Nc1ccc(OCc2ccccc2)cc1	0.5	46	20	19	0.8
Cc1cccc(NC(=O)CN2C(=O)N/C(=C/c3cc(C)n(C(C)C)c3C)C2=O)c1	0.6	39	71*	1	0.3
CCS(=O)(=O)N1CCCC(C(=O)NCCc2ccc(C)cc2)C1 (stereo not drawn)	.	.	.	6	.
O=C(CN(C1CC1)S(=O)(=O)c1ccc(S(=O)(=O)N2CCCCCC2)cc1)Nc1ccccc1	0.5	46	40	9	0.6
O=C1Cc2ccccc2Sc2cc(OCCCN3CCCCC3)ccc21	.	.	.	9	.

Screening results (PubChem BioAssay)
